Test results as given in PubChem BioAssay (NCI).
About 83,000 compounds went through this panel and 20% of them were active in at least one assay; those are over-represented in the sample as a whole.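 Activity criterion: percent growth below 10, measured after cells in 96-well plates were exposed to a single compound concentration for 48 hours.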 Values without a mark were called inactive. Active and inactive are the calls of the source.

What was measured:
Experiment in all cases: NCI-60 one-dose screen, 48 h (100 = growth as untreated, 0 = no growth, -100 = all killed)
Conditions in all cases: 10 µM
[1] = test system: SR leukemia
[2] = test system: RPMI-8226 leukemia
[3] = test system: OVCAR-8 ovarian
[4] = test system: OVCAR-5 ovarian
[5] = test system: OVCAR-4 ovarian
[6] = test system: SK-OV-3 ovarian
[7] = test system: IGROV1 ovarian
[8] = test system: OVCAR-3 ovarian
[9] = test system: HS 578T breast
[10] = test system: NCI/ADR-RES ovarian
[11] = test system: T-47D breast
[12] = test system: BT-549 breast
[13] = test system: MDA-MB-435 melanoma
[14] = test system: SW-620 colon
[15] = test system: MCF7 breast
[16] = test system: HCT-116 colon
[17] = test system: HCC-2998 colon
[18] = test system: KM12 colon

Row | Compound | growth [1] | growth [2] | growth [3] | growth [4] | growth [5] | growth [6] | growth [7] | growth [8] | growth [9] | growth [10] | growth [11] | growth [12] | growth [13] | growth [14] | growth [15] | growth [16] | growth [17] | growth [18]
1 | CC(C)(C)OC(=O)CC(S(=O)(=O)c1ccccc1)S(=O)(=O)c1ccccc1 | 77.9% | 99.3% | 101% | 98.8% | 107% | 101% | 114% | 48.3% | 102% | 107% | 67.1% | 108% | 100% | -63.9% (active) | 97% | 82.5% | 106% | 99.6%
2 | Cc1ccc(S(=O)(=O)N/N=C2\CCCc3ccccc32)cc1 | 110% | 94.3% | 95.2% | 90% | 95.8% | 111% | 113% | 113% | 95% | 96.7% | 94% | 115% | 101% | 101% | 92.1% | 114% | 108% | 111%
3 | CCc1ccc(-c2ccc(-n3nc(C)c4c(N)nc(Cc5ccccc5)nc43)cc2)cc1 | 21.2% | 86% | 32.3% | 73.5% | 63.9% | 62.8% | 68% | 80% | 57.6% | 38.4% | 49.7% | 72% | 82.7% | 77.8% | 58.1% | 59.1% | 23.7% | 53.5%
4 | COc1cc2ncnc(NC3CCC(O)CC3)c2cc1OC (stereo unspecified) | 77.4% | 104% | 97.4% | 92.1% | 103% | 109% | 97.1% | 111% | 95.5% | 100% | 80.3% | 92.1% | 106% | 101% | 88.3% | 91.4% | 106% | 95.3%
5 | S=C(NCc1ccccc1)NCc1ccccc1 | 98.4% | 100% | 94.7% | 108% | 102% | 99.2% | 97.4% | 98.5% | 96.1% | 99.5% | 94.6% | 95.4% | 101% | 100% | 96.3% | 97.3% | 111% | 102%
6 | COc1ccc(/C=C2\CCCC3=C2NC(N)=NC3c2ccc(OC)cc2)cc1 (stereo unspecified) | 81.9% | 57.7% | 95.8% | 103% | 72.8% | 78.3% | 99.7% | 102% | 112% | 90.8% | 104% | 112% | 90.2% | 95.8% | 72.3% | 78.6% | 116% | 87.2%
7 | COc1cc2cc(Oc3ccc(NC(=O)Nc4ccc(Cl)c(Cl)c4)cc3)c(C)nc2cc1OC | 18% | 4.2% (active) | 15% | 53% | 31.9% | 28.6% | 18.6% | -10% (active) | 45.1% | 17.1% | 60.9% | 28.1% | 12.3% | 23.4% | 13.8% | 10.5% | 37.6% | 13.9%
8 | COc1cccc(-c2nc3sccn3c2-c2cccc(S(C)(=O)=O)c2)c1 | 94.7% | 95.9% | 101% | 96.3% | 107% | 114% | 99% | 113% | 99.3% | 92.5% | 98.7% | 103% | 110% | 104% | 79.6% | 104% | 94% | 109%
9 | CC(=O)O[C@@]12CO[C@@H]1C[C@H](O)[C@@]1(C)C(=O)[C@H](O)C3=C(C)[C@@H](OC(=O)[C@H](O)[C@@H](NC(=O)OC(C)(C)C)c4ccccc4)C[C@@](O)([C@@H](OC(=O)c4ccccc4)C12)C3(C)C (stereo partly specified) | 11.1% | 25.4% | 38.4% | 40.1% | 58% | 47.3% | 39.2% | 7.26% (active) | 12.3% | -21.2% (active) | 65.2% | 42.8% | -11.7% (active) | 48.1% | 16.1% | 34.6% | -18.8% (active) | 29.6%
10 | CC(C)(C)c1ccc(S(=O)(=O)N[C@H]2CC[C@H]3[C@@H]4CCc5cc(O)ccc5[C@H]4CC[C@]23C)cc1 | 20.5% | 37.9% | 50% | 92.7% | 51.4% | 87% | 44.6% | 37.3% | 63.1% | 46.4% | 26.2% | 43.9% | 30.4% | 58.5% | 14.9% | 22.1% | 74.4% | 39.2%
11 | C[C@@H](O)[C@H]1C(=O)N2C(C(=O)O)=C(SC3CN[C@H](C(=O)N(C)C)C3)[C@H](C)[C@H]12 (stereo partly specified) | 123% | 96.5% | 107% | 100% | 114% | 115% | 101% | 116% | 102% | 101% | 98.2% | 105% | 101% | 99.4% | 101% | 104% | 106% | 108%
12 | C#C[C@]1(O)CCC2C3CCc4cc(OC5CCCC5)ccc4C3CC[C@@]21C (stereo partly specified) | 15.1% | 80.4% | 81.3% | 63.2% | 92.9% | 100% | 101% | 96.4% | 85.6% | 87.6% | 84% | 105% | 94.8% | 53.4% | 74.3% | 68.6% | 74.1% | 34.1%
13 | O=C(CNc1nnc(-c2cccnc2SCc2ccccc2)s1)Nc1nc(Cl)cc(Cl)n1 | 98.5% | 108% | 118% | 109% | 103% | 99.2% | 96.6% | 106% | 130% | 114% | 79.3% | 100% | 114% | 117% | 89.1% | 106% | 122% | 97.9%
14 | COc1ccc(/C=C/c2nnc(/C=C/c3ccc(OC)c(OC)c3)o2)cc1OC | 11.6% | 34% | 42.1% | 41.3% | 57.6% | 34.1% | 22.5% | 17.6% | 43.6% | 13.6% | 19.5% | 25.5% | 10.4% | 18.1% | 22.8% | 4.83% (active) | 54.9% | 33.7%
15 | CCC1NC(=O)c2cc(S(N)(=O)=O)c(Cl)cc2N1 (stereo unspecified) | 103% | 109% | 100% | 105% | 130% | 118% | 120% | 126% | 112% | 108% | 104% | 114% | 101% | 108% | 106% | 115% | 105% | 113%
16 | O=C(Nc1ccc(F)cc1)c1cc2ccccc2cc1O | 43.2% | 37.9% | 82.7% | 100% | 57.8% | 52.2% | 68.4% | 84.6% | 87.9% | 75.9% | 46.3% | 72.4% | 86.3% | 90.9% | 58.5% | 77.9% | 104% | 69.2%
17 | O=C(/C=C/C=C/c1c(C2CC2)nc2ccccc2c1-c1ccc(F)cc1)c1cccs1 | -6.7% (active) | -26.6% (active) | 18.1% | 1.66% (active) | 24% | 42.6% | 19.1% | -2.17% (active) | 24.4% | 22.9% | 4.82% (active) | 3.45% (active) | 2.03% (active) | 6.11% (active) | 12.4% | -32.6% (active) | -12.9% (active) | 9.97% (active)
